Bioassay records: PubChem BioAssay, National Center for Advancing Translational Sciences (NCATS)
PLK1 PBD block = PLK1 (human) polo-box domain binding inhibition. actives 2.8% (n = 360,000). Potency, µM, hits mostly inhibitors. Plk1 PBD binding of FITC phosphopeptide, fluorescence polarization; further: series mostly up to about 57 µM; nearly all actives have a fitted effect of over 65% in size
Tb PFK inh-1 = blocks T. brucei phosphofructokinase; Potency, µM (highest dose often 57.5 µM), most hits filed as inhibitors; actives 0.17% (n = 330,000); T. brucei PFK, ADP-Glo luminescence; O15648; further: nearly all actives have a fitted effect of over 60% in size
Target sequence (O15648 whole entry, looked up): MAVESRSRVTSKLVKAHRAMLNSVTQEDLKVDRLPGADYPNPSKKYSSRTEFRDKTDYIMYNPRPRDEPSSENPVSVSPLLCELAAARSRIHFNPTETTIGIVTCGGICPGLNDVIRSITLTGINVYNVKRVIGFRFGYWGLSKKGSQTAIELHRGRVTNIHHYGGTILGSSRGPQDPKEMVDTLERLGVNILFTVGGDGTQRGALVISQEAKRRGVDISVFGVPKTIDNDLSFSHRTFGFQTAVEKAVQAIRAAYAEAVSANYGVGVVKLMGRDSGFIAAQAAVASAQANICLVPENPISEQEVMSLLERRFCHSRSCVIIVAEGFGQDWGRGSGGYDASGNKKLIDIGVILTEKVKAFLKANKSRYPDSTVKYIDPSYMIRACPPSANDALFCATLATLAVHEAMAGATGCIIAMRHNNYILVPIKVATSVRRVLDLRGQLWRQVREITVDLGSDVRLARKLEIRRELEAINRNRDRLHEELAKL
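Compounds were pin-transferred as a titration series up to 57 uM into substrate buffer (0.5 mM F6P, 0.1 mM ATP, pH 8.0), then 1.25 nM PFK was added and reactions ran 45 min before ADP-Glo detection.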
VDR inhibitor = blocks the human vitamin D receptor. VDR-SRC2-3 peptide fluorescence polarization, 2 h. Potency, µM, most hits filed as inhibitors. actives 0.93% (n = 400,000). AID 504847
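The screen uses fluorescence polarization to detect compounds that interfere with recruitment of the SRC2-3 coactivator peptide to VDR; plates are read after 2 h at room temperature.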
BRCA1 expr up = activators of BRCA1 expression; MCF7-BRCA1-FFLuc reporter, luminescence, 48 h; response scale: scaled: vehicle 0%, 10 µM genistein 100%; Potency, µM (titrated, usually from 46.1 µM), most hits filed as activators; actives 1.1% (n = 380,000); AID 624202; further: nearly all actives have a fitted effect of over 80% in size
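First, MCF7-BRCA1-FFLuc cells (2000/well) attach for 2 h; next, compounds are pin-added and incubated 48 h at 37 °C; finally, luciferase reagent is added and luminescence read after 15 min.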
Tb PFK KinaseGlo = Tb phosphofructokinase inhibition, orthogonal luminescence | shares compounds with Tb PFK inh-1 | Tb PFK enzyme, ATP depletion, Kinase-Glo Plus luminescence | Potency, µM (titrated, usually from 57.5 µM) | actives 47% (n = 1,100); calls by dose curve; further: nearly all actives have a fitted effect of over 60% in size
Tb PFK inh-2 = T. brucei PFK enzyme inhibition, hit validation; shares compounds with Tb PFK inh-1; purified T. brucei PFK, ADP-Glo luminescence, 45 min; Potency, µM (series often up to 57.5 µM), most hits filed as inhibitors; actives 41% (n = 1,100); AID 504637; further: nearly all actives have a fitted effect of over 60% in size
Large screens that a line does not name were inactive (follow-up assays come after a bar, where shown). This is a sample that favours compounds with a hit; in the whole collection about 3.9% have one here. Unless noted, the call rests on the fitted dose curve; in most records, active means well fitted curve in the direction sought with a large enough effect; inconclusive means small, poorly fitted or top-dose-only effect, or another doubt; inactive means no such curve, though single readings can be large; an effect the other way counts as inactive or inconclusive.

COc1ccc(NC(=O)N2CCC3(CC2)CCN(C(=O)Oc2ccccc2)CC3)cc1	none (no result: PLK1 PBD block, Tb PFK inh-1, BRCA1 expr up)
CC(=O)c1cc(Cc2csc(C(C)=O)c2)cs1	Tb PFK inh-1 27µM | Tb PFK KinaseGlo 13µM | Tb PFK inh-2 30µM
CC(C)(C)[C@]1(O)C[C@@H]2OC(=O)CC23C(=O)O[C@@H]2OC(=O)[C@H](O)C231 (some centres undefined)	none (no result: PLK1 PBD block, Tb PFK inh-1, BRCA1 expr up)
CC(C)C(C(=O)O)N1C(=O)/C(=C/C=C/c2ccco2)SC1=S (centres undefined)	PLK1 PBD block 3µM, Tb PFK inh-1 inconclusive | Tb PFK KinaseGlo 8.5µM | Tb PFK inh-2 21µM
Cc1cc(C)c2c(=O)n(CC(=O)N3CCC(N4CCCCC4)CC3)sc2n1	PLK1 PBD block 3µM, Tb PFK inh-1 2.4µM, VDR inhibitor 20µM | Tb PFK KinaseGlo inconclusive | Tb PFK inh-2 3µM
O=C1NC(=S)N(c2ccc(Br)cc2)C(=O)/C1=C/N1CCN(C(=O)c2ccco2)CC1	PLK1 PBD block inconclusive, VDR inhibitor inconclusive
COc1ccc(C(=O)CSc2nnc(CNc3ccc(F)cc3)o2)cc1	Tb PFK inh-1 17µM | Tb PFK KinaseGlo 12µM | Tb PFK inh-2 24µM
C=C(C)C(=O)Nc1ccc2c(c1)OCCOCCOCCO2	Tb PFK inh-1 11µM | Tb PFK KinaseGlo 0.54µM | Tb PFK inh-2 0.67µM
O=C(NCC(F)(F)F)c1ccc(S(=O)(=O)Nc2ccccc2N2CCCC2)cc1	Tb PFK inh-1 inconclusive | Tb PFK KinaseGlo inactive | Tb PFK inh-2 inconclusive
Cc1ccc(N/N=C/c2c(C)c(C#N)c(=O)n(C)c2O)cc1C	PLK1 PBD block 24µM, Tb PFK inh-1 inconclusive, VDR inhibitor inconclusive | Tb PFK KinaseGlo inactive | Tb PFK inh-2 inactive
C[C@@H]1CC[C@H]2[C@@H](C)C(=O)O[C@@H]3OC4(C)CC[C@@H]1[C@]32OO4	none (no result: PLK1 PBD block, Tb PFK inh-1, BRCA1 expr up)
CC[C@@]1(O)C(=O)OCc2c1cc1n(c2=O)Cc2cc3ccccc3nc2-1	none (no result: PLK1 PBD block)
O=C1CC(c2ccc(O)c(O)c2)Oc2c1ccc(O)c2O (centres undefined)	Tb PFK inh-1 inconclusive | Tb PFK KinaseGlo 1.9µM | Tb PFK inh-2 2.1µM
COc1ccccc1N1C(=O)NC(=O)C(CCc2ccncc2)(CCc2ccncc2)C1=O	none
CC(=O)OCC(=O)[C@@H]1CC[C@H]2[C@H]3CC[C@H]4C[C@@H](O)CC[C@]4(C)[C@@H]3C(=O)C[C@@]12C	none (no result: PLK1 PBD block, Tb PFK inh-1, BRCA1 expr up)
CC(=O)CC(c1ccccc1)c1c(O)c2ccc(O)cc2oc1=O (centres undefined)	none (no result: PLK1 PBD block, Tb PFK inh-1, BRCA1 expr up)
COc1ccc(C=C2C(=O)N(C)C(=O)N(C)C2=O)cc1COc1ccc(NC(C)=O)cc1	none
O=C(Nc1ccccc1)c1c(O)[nH]c(=S)[nH]c1=O	none (no result: Tb PFK inh-1)
CN1C(=O)CC(=O)N(c2ccccc2)c2cc(Cl)ccc21	none (no result: PLK1 PBD block, Tb PFK inh-1, BRCA1 expr up)
COP(=O)(OC)[C@@H](O)C(Cl)(Cl)Cl	none (no result: PLK1 PBD block, Tb PFK inh-1, BRCA1 expr up)
COC(=O)C12CC3=CC(CC3=O)Cc3ccccc3[C@@H]1CNC2=O (some centres undefined)	none (no result: PLK1 PBD block, Tb PFK inh-1, BRCA1 expr up)
CCOc1cccc(OCC)c2c(C)[n+](CC3CCCO3)c(C)c1-2 (centres undefined)	none
Fc1cccc(NCc2ccoc2)c1	Tb PFK inh-1 inconclusive | Tb PFK KinaseGlo 12µM | Tb PFK inh-2 19µM
O=C(C(=O)N1CCOCC1)c1cn(CC(=O)N2CCc3ccccc3C2)c2ccccc12	Tb PFK inh-1 inconclusive | Tb PFK KinaseGlo inconclusive | Tb PFK inh-2 inconclusive
Brc1cccc(OCCn2ccnc2)c1	PLK1 PBD block inconclusive, Tb PFK inh-1 21µM | Tb PFK KinaseGlo 12µM | Tb PFK inh-2 13µM
O=C1CC(N2CCN(c3ccc(Cl)c(Cl)c3)CC2)C(=O)N1 (centres undefined)	Tb PFK inh-1 6µM | Tb PFK KinaseGlo inconclusive | Tb PFK inh-2 inconclusive
CCc1nnc(NC(=O)CSc2nc(C)c3c(c2C#N)CCCC3)s1	Tb PFK inh-1 inconclusive | Tb PFK KinaseGlo inactive | Tb PFK inh-2 inactive
COc1cccc(N2CCN(Cc3cccc(Cl)c3)CC2)c1	none
O[C@@H]1CCCC[C@@H]1N1CCC(c2ccccc2)CC1	none (no result: PLK1 PBD block, Tb PFK inh-1, BRCA1 expr up)
